In all, about 370,000 compounds went through this assay and about 4,100 (1.1%) were called active.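 Rule for the calls: active = inhibition above the mean over all tested compounds plus 3 SD (cut at about 3.6% in these data); inactive = the rest.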 Only a selection was taken, and actives are over-represented in it overall.
assay: relief of DAX-1 repression of SF-1 activity – cell-based, luminescence, SF-1 (NR5A1), full-length DAX-1, primary screen (AID 652010); details: HEK293T StAR-luciferase reporter, SF-1/DAX-1 repression relief; at 6.8 µM; stronger effect = higher value;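 note: 0% = DAX-1 cells with DMSO and 100% = cells lacking DAX-1 with DMSO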

Compound | inhibition
COC(=O)C1C(=O)c2c([nH]c(C(=O)OCCSC)c2C)CC1C (centres undefined) | 5.6% (active)
O=C(COc1ccc(-c2ccccc2)cc1)NN=C1CCCC1 | -1.32% (inactive)
Cc1sc2ncnc(N3CCC(C(=O)Nc4ccc(F)cc4Cl)CC3)c2c1C | 1.94% (inactive)
O=C(Nc1ccc(Cl)c(Cl)c1)c1ccccc1NC(=O)C1CC=CCC1C(=O)O (centres undefined) | 9.09% (active)
CCOc1ccc(NC(=O)C2CCCN(C(=O)Nc3ccccc3)C2)cc1 (centres undefined) | -0.8% (inactive)
CC[C@@H](CCC(=O)N(c1ccccc1)c1ccccc1)C1CC1 | -1.2% (inactive)
N=c1c2c3c(sc2nc2n1CCCCC2)CCCC3 | 0.02% (inactive)
C(=N\Nc1ccc2ccccc2n1)/c1ccc2c(c1)OCO2 | 8.27% (active)
O=C(Nc1cccc(Cl)c1Cl)c1ccccc1NC(=O)C1CC=CCC1C(=O)O (centres undefined) | 1.73% (inactive)
COc1ccc(C(=O)COC(=O)c2nn(C)c(=O)c3ccccc23)c(OC)c1 | 1.33% (inactive)
CN(C)c1ccc(NC(=O)CSc2n[nH]c(-c3ccco3)n2)cc1 | -1.06% (inactive)
COc1cc(OC)cc(-c2cc3ccc(F)cc3cn2)c1 | 1.37% (inactive)
COCCCNC(=O)c1ccc(CNS(=O)(=O)c2ccc(NC(C)=O)cc2)cc1 | -0.22% (inactive)
O=C1N(c2ccccc2)C(=Nc2ccccc2)SC12CC2 | -0.44% (inactive)
COc1ccc(CN2C[C@H]3CON(C)[C@H]3C[C@H]2c2ccc(-c3cccc(F)c3)cc2)cc1 | -0.47% (inactive)
CCOC(=O)C1=C(C)NC2=C(C(=O)CC(C)(C)C2)C1c1ccc2c(c1)OCO2 (centres undefined) | -0.98% (inactive)
CN(C(=O)CSc1nnc(Nc2ccccc2)s1)C1CCS(=O)(=O)C1 (centres undefined) | 0.34% (inactive)
CCCC[C@H](C(=O)N(CC)c1ccccc1)[C@@H](O)c1ccc2ccccc2c1 | -1.35% (inactive)
Cc1cccc(-n2c(O)c(C=Nc3ccccc3N)c(=O)[nH]c2=O)c1 | 3.64% (active)
CCOc1ccccc1NC(=O)CCc1nnc2ccc(NCc3ccco3)nn12 | -0.55% (inactive)

Compound | inhibition
CC(=O)NC1(c2ccc(F)cc2)CCN(C(=O)c2c(F)cccc2F)CC1 | -0.58% (inactive)
COC(=O)c1ccc(CN2C(=O)[C@]3(OCCC=C[C@H]3C)c3c(Br)cccc32)cc1 | 1.3% (inactive)
COc1cccc(/C=C/C(=O)Nc2ccc3c(c2)OCCO3)c1 | 5.36% (active)
Cc1cc(-c2ccccc2)n2nc(C)c(-c3ccccc3)c2n1 | 0.27% (inactive)
NC1=NN(c2cccc(C(=O)O)c2)C(=O)C1 | -0.57% (inactive)
Cc1nn2c(c1-c1ccccc1)N=C(c1ccco1)CC2c1ccccc1 (centres undefined) | -0.86% (inactive)
COCCCNC(=O)COc1cc(C)c(Cl)c(C)c1 | -0.64% (inactive)
O=C(NCCc1c[nH]c2ccccc12)c1cc2ccccc2oc1=O | 6.37% (active)
N#Cc1ccccc1OC[C@@H](O)CN1CCC(C(O)(c2ccccc2)c2ccccc2)CC1 | -0.84% (inactive)
COC1=C[C@H](C(=O)NCCNC(C)=O)[C@H](C)[C@@H](c2ccccc2)CC1=O | 0.48% (inactive)
CN(C(=O)COC(=O)c1cc(=O)[nH]c2ccccc12)C1CCCCC1 | 3.03% (inactive)
O=C(O)C1C2C=CC(O2)C1C(=O)Nc1ccccn1 (centres undefined) | 0.46% (inactive)
COc1ccccc1C(=O)NC1CCCCN(C(C)C)C1=O (centres undefined) | -0.1% (inactive)
COC(=O)C[C@@H]1CC[C@@H]2[C@H](COc3ccc(NC(=O)c4cccc(F)c4)cc3C(=O)N2C)O1 | 0.44% (inactive)
O=C(COc1ccc(Br)cc1F)NCC1(N2CCCCC2)CCCCC1 | 0.06% (inactive)
O=C1/C(=C\Nc2ccccc2)CCN1c1ncccn1 | 0.43% (inactive)
Cc1cccc(NC(=O)C(C)N2C(=O)C3C4CC(C(Br)C4Br)C3C2=O)c1 (centres undefined) | -0.17% (inactive)
CCCCCCNC(=O)O[C@H]1CN(C(=O)OC(C)C)N(C(=O)OC(C)C)[C@@H]2CN(S(=O)(=O)c3ccc(C)cc3)C[C@]12O | 4.45% (active)
Cc1ccc(N/C=C/C(=O)c2ccccc2)cc1C | 5.15% (active)
O=C(CCS(=O)(=O)Cc1ccccc1)Nc1ccc2c(c1)OCCO2 | -0.13% (inactive)

Compound | inhibition
COc1cccc(C(=O)Nc2ccc3nc4n(c(=O)c3c2)CCCCC4)c1 | -0.05% (inactive)
O=C(CSc1nnc(-c2ccccc2)n1Cc1ccco1)Nc1ccccc1-c1ccccc1 | -1.32% (inactive)
OC(c1ccccc1)c1nc(-c2cnc3ccccc3c2)cs1 (centres undefined) | 9.07% (active)
CCNC(=O)c1sccc1-n1cccc1 | -0.31% (inactive)
O=C(NN=Cc1ccccc1)c1ccccc1 | 3.83% (active)
O=S1(=O)c2ccc(N3CCN(Cc4ccccc4F)CC3)cc2Oc2ccccc2CN1Cc1cn(Cc2ccc(Cl)cc2)nn1 | -0.86% (inactive)
C=CCN1C(=O)[C@@H](CC(=O)NCC2CCCCC2)[C@]2(C(=O)OC)CCCCC=C12 | 0.53% (inactive)
O=C(N[C@H](C(=O)N1CCC[C@H]1C(=O)NCCc1ccccc1Cl)c1ccccc1)c1ccccc1 | -0.28% (inactive)
C[C@H](C(=O)N(C)c1ccccc1)[C@@H](O)c1ccc2ccccc2c1 | 0.19% (inactive)
Cc1ccc(S(=O)(=O)N2CCN(C(=O)COC(=O)CNC(=O)c3ccc(C(C)(C)C)cc3)CC2)c(C)c1 | -0.26% (inactive)
Cc1ccc(NC(=S)Nc2ncccc2C)c(C)c1 | 4.16% (active)
Nc1nonc1-n1nnc(C(=O)N/N=C/c2ccc(Cl)cc2)c1-c1ccc2c(c1)OCO2 | 0.01% (inactive)
COc1ccccc1C(=O)N1C(CC(=O)Nc2ccccc2C)C(=O)NC2CCCCC21 (centres undefined) | -0.35% (inactive)
O=C(NCCC1=CCCCC1)C1CCN(S(=O)(=O)c2ccc(Cl)s2)CC1 | 0.02% (inactive)
CCC(c1ccc(NC(=O)OC(C)(C)C)cc1)c1cc(OC)cc(OC)c1 (centres undefined) | -0.05% (inactive)
Cc1ccc(CN2CCC(N3CCC(C(=O)NCC4CCCO4)CC3)CC2)o1 (centres undefined) | 0.9% (inactive)
N/C(=N\OC(=O)Cc1ccc([N+](=O)[O-])cc1)c1ccccn1 | 0.83% (inactive)
Cc1ccc(Cn2cc(COC(=O)N(C)Cc3ccccc3)nn2)cc1 | -0.12% (inactive)
COC(=O)[C@]12C[C@H](CC(=O)NCc3ccccc3)C(=O)N(CCc3ccc(OC)c(OC)c3)C1=C[C@H](C(C)(C)C)O[C@@H]2C | -0.61% (inactive)
